SMARCA2 act – SMARCA2 function activation, primary screen; MG213 cells, MMTV-luciferase reporter, dexamethasone, overnight; activation, % at 9.1 µM; actives 1% (n = 370,000); AID 652017; in the data active means activation above about 7.8%;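 further: 0% = vehicle wells and 100% = reference activator wells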
ssDAF12 agonist – activates DAF-12 receptor from parasite S. stercoralis. HEK293 ssDAF-12/GRIP1 lit1-tk-luc reporter, luminescence; % of 3 µM dafachronic acid response. actives 1% (n = 370,000). activation, % at 6.8 µM;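 active means activation above the mean over all tested compounds plus 3 SD, cut at about 0.9% in these data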;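 further: 0% = DMSO-only wells and 100% = 3 µM delta7-dafachronic acid wells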
hcDAF12 agonist – activates DAF-12 receptor from parasite H. contortus. actives 1.4% (n = 370,000). activation, % at 6.8 µM. HEK293 hcDAF-12 lit1-tk-luc reporter, luminescence; 0% DMSO, 100% Δ7-dafachronic acid;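 active means activation above the mean of all tested compounds plus 3 SD, cut at about 5.5% in these data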;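 further: 100% = response to 3 µM Δ7-dafachronic acid high control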
DAX1 StAR inh – inhibitors of DAX1 repression of SF-1 activated StAR promoter; inhibition, % at 6.8 µM; actives 1.1% (n = 370,000); HEK293T StAR-luciferase reporter, SF-1/DAX-1 repression relief;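 active means inhibition above the mean over all tested compounds plus 3 SD, cut at about 3.6% in these data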;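 further: 0% = DAX-1 cells with DMSO and 100% = cells lacking DAX-1 with DMSO; higher inhibition means more luminescence from relief of DAX-1 repression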
hgDAF12 agonist – agonists of H. glycines DAF-12 nuclear receptor. HEK293 GAL4-hgDAF12 UAS-luciferase reporter, agonist luminescence; normalized to butyrate control. activation, % at 6.8 µM. actives 1.8% (n = 370,000). AID 687014;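 active means activation above a cutoff set at the mean of all screened compounds plus 3 SD, cut at about 10% in these data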;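 further: 0% = DMSO wells and 100% = sodium butyrate wells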
* marks the source's active call; other numbers are inactive results; nt = no result shown. Compounds with a hit are over-represented: about 4.2% of the library has one in this group of screens.

SMILES	SMARCA2 act	ssDAF12 agonist	hcDAF12 agonist	DAX1 StAR inh	hgDAF12 agonist
Fc1cccc(F)c1/C=N/N1CCOCC1	7.9*	0	0	0	3
Cc1ccc(S(=O)(=O)C2(C(=O)Nc3ccc(C(C)C)cc3)CC2)cc1	1	1.0*	-1	0	8
O=C(NC(=S)Nc1ccc([N+](=O)[O-])cc1)c1ccco1	0	-1	2	2	5
Fc1ccc(NC(=S)Nc2cccc3ccccc23)cc1	7	0	5.7*	1	2
O=C(O)c1ccc2cccnc2n1	-2	1.3*	0	-1	1
Cc1c(C(=S)Nc2ccccc2)cnn1-c1ccccc1	3	0	-1	1	3
CSc1nnc(N2C(=O)C(O)=C(C(=O)c3ccc(C)o3)C2c2ccc(C)cc2)s1 (stereo not drawn)	4	0	5	2	11*
COc1cccc(-n2nnc3c(=O)n(CC(=O)N4CCC(Cc5ccccc5)CC4)cnc32)c1	-2	1.2*	5	-1	6
Cc1cccc(Cc2nnc(CCC(=O)N(CC3CC3)CC3CCCO3)o2)c1 (stereo not drawn)	6	-1	2	0	12*
CC1(C)Cc2c(sc(NC(=O)Nc3ccccc3)c2C(N)=O)CO1	2	0	3	1	11*
COc1ccc(C(=O)OCCN2CCN(C3CN(Cc4cn(Cc5ccccc5Cl)nn4)S(=O)(=O)C3)CC2)cc1OC (stereo not drawn)	-2	-2	-3	-3	-3
O=c1/c(=C/c2ccccn2)sc2nc3ccccc3n12	5	1.3*	5	2	9
CC1(c2nnnn2-c2ccc3c(c2)OCCO3)CSCC(=O)N1CCc1c[nH]c2ccccc12 (stereo not drawn)	-1	-1	-2	-2	2
Cc1ccc(-c2nc3ncccc3o2)cc1N	7	-1	5.8*	1	7
CCOC(=O)c1cccc(NC(=O)CN(C)S(=O)(=O)c2cc3ccccc3s2)c1	-7	-2	-2	-1	-1
Cc1cccc(C)c1NC(=O)C1(C)CN(S(C)(=O)=O)CC(=O)N1CCOc1ccccc1 (stereo not drawn)	-3	-1	0	-1	-1
Cc1ccc(NC(=O)CN2CCN(c3nc(-c4ccccc4)cs3)CC2)cc1C	5	-1	-3	0	4
Cc1ccc(-c2nc3ccccc3[nH]2)cn1	2	-1	2	1	7
CCCCn1cnc2c(=O)[nH]ccc21	-6	-1	1	1	2
COCc1cc(N2CCN(C(=O)OC(C)(C)C)C[C@@H]2C)ccc1N1CC[C@H](O)C1	-2	-1	-3	-1	0
CCOC(=O)C1(Cc2cccc(OC)c2)CCCN(C(=O)CNC(C)=O)C1 (stereo not drawn)	7	0	3	1	13*
CCOC(=O)c1ccc(NC(=O)c2ccccc2)cc1	5	-1	4	2	11*
CC(C)C[C@@H]1COc2cccc(NCCO)c2S(=O)(=O)N1	-3	-1	-1	2	3
Cc1ccc(C(=O)/C=C/c2cn(CN3CCN(C)CC3)c3ccccc23)cc1	5	0	1	2	13*
O=C(CSc1ncccn1)NCc1cccc(Cl)c1	5	-1	4	0	12*
SMILES	SMARCA2 act	ssDAF12 agonist	hcDAF12 agonist	DAX1 StAR inh	hgDAF12 agonist
CCN(CC)c1ccc(Nc2nc(-c3cccnc3)cs2)cc1	3	-1	0	0	6
O=C(NC1CCCCN(Cc2cccc(Cl)c2)C1=O)c1cccs1 (stereo not drawn)	-6	-1	0	0	-3
Cc1ccsc1C1Nc2ccccc2-c2nc3ccccc3n21 (stereo not drawn)	1	0	2	2	11*
Cc1ccc(NC(=S)N(CCN(C)C)Cc2cc3cccc(C)c3[nH]c2=O)cc1	0	1.7*	5	0	0
O=C(NCCc1ccccc1)C1CCN(C(=O)c2ccc([N+](=O)[O-])cc2)CC1	4	0.9*	1	-1	5
COc1ccc(-c2cc(-c3ccc(Cl)cc3)n[nH]2)c(O)c1	1	0	5	2	11*
O=C(CSc1nncs1)NC(=O)Nc1ccc2c(c1)OCCO2	4	-1	2	2	12*
CC1=CCC(C(=O)O)C(C(=O)Nc2cccnc2)C1 (stereo not drawn)	-2	1.7*	2	1	2
CCN(CC)C(=O)CC[C@@H]1CC[C@]2(CCCN(C(=O)c3ccco3)C2)O1	-2	0	-1	0	-2
COc1cc(-c2csc(N3CCC(C(N)=O)CC3)n2)cc(OC)c1OC	nt	-1	-1	nt	0
CN(C)c1cccc2c(S(=O)(=O)NC(=O)[C@H]3O[C@@H](n4ccc(=O)[nH]c4=O)[C@H](O)[C@@H]3O)cccc12	4	0	-1	0	-5
O=C(C(=O)N1CCc2ccccc2C1)c1cn(CC(=O)N2CCOCC2)c2ccccc12	-2	1.8*	0	0	0
Cc1cccc2c1cnn2C(=O)Nc1ccccc1Cl	2	0	5.8*	0	7
CCOC(=O)N1CCN(c2ccc(C(F)(F)F)cn2)CC1	7.9*	-1	-2	0	1
C(=C\c1ccccc1)/CSc1nnc(Cc2cccs2)n1-c1ccccc1	-1	-1	-1	0	1
O=C(C1=C(O)C(=O)N(CCc2ccccc2)C1c1ccncc1)c1cc2ccccc2o1 (stereo not drawn)	2	0	-1	0	-1
CN1C(=O)C[C@@](C#N)(C(=O)N2CCOCC2)[C@H]1c1ccccc1	-1	-1	0	1	-2
COC(=O)c1cc(=O)n(Cc2ccc(F)cc2)c(=NCc2ccc(F)cc2)s1	4	1.4*	-1	2	8
C=CCOC(=O)N[C@H](c1ccccc1)[C@H](C)/C=C/CC(=O)OC	-4	-1	-1	0	0
O=C(c1cc2ccccc2oc1=O)N(Cc1ccco1)C1CCS(=O)(=O)C1 (stereo not drawn)	5	0	5	1	13*
O=C(CSCc1ccccc1Cl)N1CCN(c2ccccn2)CC1	3	-1	0	1	5
Cc1ccc(S(=O)(=O)/N=C(/Nc2ccccc2C)c2ccccc2)cc1	1	-1	-1	-1	0
O=S(=O)(NCc1csc(-c2cccnc2)n1)c1cccs1	0	0.9*	0	1	3

Bioassay records deposited in PubChem by The Scripps Research Institute Molecular Screening Center.
